# Assay results as given in PubChem BioAssay.
# Target: Focal adhesion kinase 1 (Homo sapiens) (UniProt Q05397)
# Test: PTK2 protein binding on printed compound slides – biochemical, small-molecule microarray, 635/667 nm fluorescence, BSA, DTT, primary screen (AID 1130);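 further: composite of spot emission at 667 nm and signal to noise over triplicate slides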
# Conditions: 635 nm fluorescence, higher = more signal
# Focal adhesion kinase 1 (Homo sapiens), sequence (Q05397 whole entry, looked up): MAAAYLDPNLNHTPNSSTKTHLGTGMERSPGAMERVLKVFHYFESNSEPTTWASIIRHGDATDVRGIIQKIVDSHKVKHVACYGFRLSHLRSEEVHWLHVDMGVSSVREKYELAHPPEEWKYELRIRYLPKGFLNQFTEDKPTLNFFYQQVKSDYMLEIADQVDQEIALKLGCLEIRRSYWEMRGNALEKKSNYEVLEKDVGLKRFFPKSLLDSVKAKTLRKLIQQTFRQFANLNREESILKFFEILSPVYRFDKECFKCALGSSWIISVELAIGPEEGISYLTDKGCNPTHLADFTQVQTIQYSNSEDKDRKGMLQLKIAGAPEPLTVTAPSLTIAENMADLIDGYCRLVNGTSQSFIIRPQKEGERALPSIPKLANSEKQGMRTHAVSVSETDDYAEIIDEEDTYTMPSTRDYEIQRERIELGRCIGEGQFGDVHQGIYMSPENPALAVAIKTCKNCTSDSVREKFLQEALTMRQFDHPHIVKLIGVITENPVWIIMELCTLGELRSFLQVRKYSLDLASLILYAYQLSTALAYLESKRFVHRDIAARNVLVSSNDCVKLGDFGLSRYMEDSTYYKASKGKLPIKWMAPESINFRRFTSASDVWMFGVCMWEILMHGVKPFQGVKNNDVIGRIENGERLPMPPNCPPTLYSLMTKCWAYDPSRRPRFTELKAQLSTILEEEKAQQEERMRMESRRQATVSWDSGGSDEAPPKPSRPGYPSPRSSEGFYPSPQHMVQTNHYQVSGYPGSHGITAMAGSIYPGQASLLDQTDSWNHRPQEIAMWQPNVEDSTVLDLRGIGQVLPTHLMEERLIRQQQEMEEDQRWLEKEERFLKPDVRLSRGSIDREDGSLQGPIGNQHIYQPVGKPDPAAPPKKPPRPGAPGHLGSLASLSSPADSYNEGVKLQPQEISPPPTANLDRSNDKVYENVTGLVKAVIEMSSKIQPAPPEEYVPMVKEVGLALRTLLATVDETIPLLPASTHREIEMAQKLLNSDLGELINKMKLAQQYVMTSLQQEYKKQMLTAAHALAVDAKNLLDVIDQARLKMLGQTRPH
row,SMILES,composite z-score
1,COCCOC(=O)N1C(=O)[C@@]2(c3ccccc31)[C@H](c1ccc(O)cc1)N1[C@H](c3ccccc3)[C@H](c3ccccc3)OC(=O)[C@H]1[C@@H]2C(=O)Nc1nc2ccccc2s1,0.475
2,NC(=O)NCC#Cc1ccc2c(c1)[C@]1(C(=O)N2)[C@H](C(=O)Nc2nc3ccccc3s2)[C@H]2C(=O)O[C@H](c3ccccc3)[C@H](c3ccccc3)N2[C@@H]1c1ccccc1OCCO,0.997
3,COCCOC(=O)N1C(=O)[C@@]2(c3ccccc31)[C@H](c1ccccc1OCCO)N1[C@H](c3ccccc3)[C@H](c3ccccc3)OC(=O)[C@H]1[C@@H]2C(=O)N1CCN(c2ncccn2)CC1,0.1
4,COC(=O)[C@@]1(Cc2ccc(F)cc2)[C@H]2c3cc(C(=O)N4CCCC4)n(CCCNc4ncc(C(F)(F)F)cc4Cl)c3C[C@H]2CN1C(=O)c1ccccc1,0.604
5,CC(C)C[C@@H]1NC(=O)[C@@H]2C[C@H](C(=O)NCc3ccc(F)cc3)[C@H](c3cccc(OCCO)c3)N2C1=O,0.379
6,C=CCC(OC(C)=O)[C@@H]1[C@@H](N(Cc2cc3ccccc3o2)C(=O)c2cccc3ccccc23)c2cc(OCCCO)ccc2N1C(=O)c1ccc(-c2ccccc2)cc1 (some centres undefined),-0.166
7,C#C[C@H](O[Si](C#Cc1ccc(Oc2ccccc2)cc1)(C(C)C)C(C)C)c1ccccc1,-0.6
8,O=C1N[C@@H](Cc2ccccc2)C(=O)N2[C@@H]1C[C@@H](C(=O)O)[C@H]2c1cccc(OCCO)c1,0.27
9,COCCCNC(=O)[C@@]1(C)c2ccccc2C(=O)N(C(C)C)[C@H]1c1ccc(CO)cc1,0.624
